PubChem BioAssay (NCI)
Compounds without any hit were thinned out: in the full panel of roughly 79,000, 15% have a hit. Cut-off read from the data, not from the text of the source: active = growth inhibition above about 70%; inactive = the rest.

What was measured:
[1] = NCI Yeast Anticancer Drug Screen. Data for the rad50 strain (AID 155);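 note: 0% = growth of vehicle-only cultures of the same strain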; conditions: S. cerevisiae rad50 strain growth inhibition; at 50.0 µM; hits give high values
How it was run: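 Relative growth inhibition (compound vs vehicle) was measured in yeast with a defined repair-gene alteration.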

[2] = NCI Yeast Anticancer Drug Screen. Data for the mec2-1 strain (AID 157); conditions: S. cerevisiae mec2-1 strain, at 50.0 µM, hits give high values
How it was run: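 Vehicle-treated cultures served as reference for growth inhibition of compound-exposed mec2-1 yeast.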

[3] = NCI Yeast Anticancer Drug Screen. Data for the sgs1 mgt1 strain (AID 161);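 note: 0% = growth of cultures given vehicle only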; conditions: S. cerevisiae sgs1 mgt1 strain, at 50.0 µM, hits give high values
How it was run: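 Mutant yeast exposed to compound; growth scored against vehicle-only wells.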

[4] = NCI Yeast Anticancer Drug Screen. Data for the cln2 rad14 strain (AID 165);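 note: 0% = growth equal to vehicle treated cultures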; conditions: S. cerevisiae cln2 rad14 strain, at 50.0 µM, hits give high values
How it was run: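 Each compound was tested on cln2 rad14 yeast. Inhibition of growth was calculated against vehicle-exposed controls.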

[5] = NCI Yeast Anticancer Drug Screen. Data for the bub3 strain (AID 167); conditions: S. cerevisiae bub3 mutant strain, at 50.0 µM, hits give high values
How it was run: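 Screening used yeast with an engineered genetic alteration affecting cell cycle control. Compound-exposed cultures were compared with vehicle cultures, and reduced growth was taken as inhibition.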

[6] = NCI Yeast Anticancer Drug Screen. Data for the mlh1 rad18 strain (AID 175); conditions: S. cerevisiae mlh1 rad18 strain growth inhibition; at 50.0 µM; hits give high values
How it was run: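 Vehicle-treated cultures served as the reference for growth inhibition in a yeast strain carrying DNA damage repair alterations exposed to each compound.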

Measured: growth inhibition

CCCCNC(=O)c1ccc(OCC)cc1
inactive: [1] 12.2% | [2] 20.4% | [3] 33.3% | [4] -16.4% | [5] -8.85% | [6] -0.1%

C/C(O)=C(/C=N\C(=S)Nc1ccc(S(=O)(=O)Nc2nccs2)cc1)C(=O)Nc1ccccc1C
inactive: [1] -14.3% | [2] 8.1% | [3] 15.3% | [4] 32.8% | [5] 7.65% | [6] -18.8%

CCCCCCCCCCCCSC1=C(Cl)C(=O)C(OC)=C(OC)C1=O
inactive: [1] 23.3% | [2] -18.1% | [3] 1.5% | [4] 4.75% | [5] -7.2% | [6] 38%

NCCCN1CCCC1=O
inactive: [1] -20.1% | [2] -21.3% | [3] -14.8% | [4] 1.8% | [5] -23.3% | [6] -15.1%

CSc1nc2[nH]ncc2c(=O)[nH]1
inactive: [1] -19.8% | [2] 5.85% | [3] 15.4% | [4] -40.6% | [5] -3.05% | [6] -6.15%

C=C(c1ccc(N(C)C)cc1)c1ccc(N(C)C)cc1
inactive: [1] -0.95% | [2] -2.55% | [3] -3.05% | [4] -40.4% | [5] 9.5% | [6] -5.3%

CCOc1ccc(NC(=S)N2CCC(CCCC3CCN(C(=S)Nc4ccc(OCC)cc4)CC3)CC2)cc1
inactive: [1] -6.6% | [2] -31.9% | [3] -15.1% | [4] 14.9% | [5] -9.05% | [6] -11.4%

CCCCCCCCCCC(=O)CCCCCCCCCC
inactive: [1] 7.15% | [2] -12.2% | [3] 8.1% | [4] 16.8% | [5] 7.6% | [6] 7.05%

Oc1cccnc1CN1CCCC1
inactive: [1] 1.15% | [2] -12.8% | [3] 2.3% | [4] 1.7% | [5] -5.8% | [6] 18.4%

CC1CN(CCO)CC(C)O1 (stereo not given)
inactive: [1] -14.1% | [2] -26.8% | [3] 4.05% | [4] 5% | [5] -1.15% | [6] -10.2%

CC(=O)NCNC(C)=O
inactive: [1] -4.1% | [2] 5.4% | [3] 3.75% | [4] -75.1% | [5] 7.8% | [6] -0.6%

CCOc1ccccc1NC(=O)CCl
inactive: [1] 16.4% | [2] 3.2% | [3] 8.6% | [4] -5.2% | [5] 18.9% | [6] 39.9%

CCCC1OC(c2ccco2)OCC1CC (stereo not given)
inactive: [1] 30.8% | [2] -2.15% | [3] 18.6% | [4] -27.8% | [5] -0.05% | [6] 27.1%

Nc1ccn(C2CC(N)C(CO)O2)c(=O)n1 (stereo not given)
inactive: [1] 16.1% | [2] 7.15% | [3] 9.25% | [4] 19.8% | [5] 6.9% | [6] 32.4%

Cc1cccc2ccccc12
inactive: [1] -9.65% | [2] -15.6% | [3] 10.5% | [4] 24.4% | [5] -3.6% | [6] 13.8%

CN(C)c1ccc(O)c2c1CC1CC3C(N(C)C)C(=O)C(C(N)=O)=C(O)C3(O)C(=O)C1=C2O (stereo not given)
inactive: [1] 60.8% | [2] 29.7% | [3] 68.2% | [4] 18.4% | [5] 3.6% | [6] 32.9%

CC(=O)c1ccc(C)cc1
inactive: [1] -1.75% | [2] 6.1% | [3] -28.8% | [4] -2.8% | [5] -36% | [6] -11.6%

C=C1SC(=Nc2c(C)cccc2C)N(c2nc(Cl)nc(Cl)n2)C12CCCCC2
inactive: [1] 21% | [2] -8.75% | [3] 11.2% | [4] 19.1% | [5] 10.9% | [6] 14.1%

O=S(=O)(c1ccc(NC(=S)NCc2cccnc2)cc1)N1CCCCC1
inactive: [1] 21.9% | [2] 11.9% | [3] 23.9% | [4] 1.8% | [5] 36.4% | [6] 22.2%

COc1cc(OC)c(NC(=O)C(Sc2nc(C)cc(C)c2C#N)c2ccccc2)cc1Cl (stereo not given)
inactive: [1] -6.3% | [2] -19.9% | [3] -4.95% | [4] 22.2% | [5] 1.6% | [6] 5.9%
